The values that follow come from PubChem BioAssay (NCATS).

A short description of experiment [1]: Confirmatory qHTS for small molecule stabilizers of the endoplasmic reticulum resident proteome: Secreted ER Calcium Modulated Protein (SERCaMP) assay (AID 1508628). Note: potency is the fitted concentration of half-maximal effect; nearly all actives have a fitted effect of over 40% in size. A digest of the protocol: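 We seeded SH-SY5Y-GLuc-SERCaMP cells, added compounds (three concentrations in the primary run, eleven up to 76.6 uM in confirmation), incubated 16 h, depleted ER calcium with thapsigargin, and read luciferase 4 h later.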

Experiment [2] deals with Dual specificity protein kinase CLK4 (Homo sapiens) (UniProt Q9HAZ1). Kind of experiment: qHTS Assay for Inhibitors of CDC-like Kinase 4 (ADP-Glo Assay) (AID 1771). Note: % is set by controls: 0 for no effect and ±100 for the full control effect; nearly all actives have a fitted effect of over 70% in size. A digest of the protocol:
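Clk4 (25 nM) was incubated 1 hr at room temperature with 100 uM RS repeat peptide and 1 uM ATP in buffer with 2 mM MgCl2, 0.5 mM EGTA, 2.5 mM DTT. ADP formed was quantified by ADP-Glo luminescence.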

Experiment [3] can be described thus: qHTS Assay for Identification of Small Molecule Agonists for Thrombopoietin (TPO) Signaling Pathway (AID 917). Note: % is set by controls: 0 for no effect and ±100 for the full control effect. An outline of the steps: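 Murine Ba/F3 cells stably expressing human TPO receptor and a Glycoprotein IIb promoter–luciferase reporter were IL-3-starved overnight, then treated with compounds plus TPO (26 pM final, its EC50) for 24 hrs at 37 C; luminescence was read.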

The nature of experiment [4]: Cytotoxicity counterscreen for inhibitors of SARS-CoV-2 cell entry (AID 1645845; calls by dose curve; note: % is set by controls: 0 for no effect and ±100 for the full control effect; nearly all actives have a fitted effect of over 50% in size). The settings on record: outcome: dose series up to 57.1 µM unless noted. An outline of the steps: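 Expi293F/hACE2 cells seeded overnight; cpd pin-transferred in DMSO, 1 h preincubation, + media, 48 h 37 C 5% CO2; ATPLite 1step luminescence; normalized to cells and no cells.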
A short description of experiment [5]: Primary qHTS to identify inhibitors of SARS-CoV-2 cell entry (AID 1645846; calls by dose curve; note: nearly all actives have a fitted effect of over 45% in size). The settings on record: SARS-CoV-2 pseudovirus cell entry assay, luminescence; activity change, negative = inhibition: at 57.1 µM (top of the series) unless noted. A digest of the protocol:
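Luminescence readout (Bright-Glo luciferase) 48 h after pseudoparticle addition. HEK293-ACE2 cells, 1500/well; compound pre-incubation 1 h; Normalized to spike PP and bald PP.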

Experiment [6] has as its target Glutathione peroxidase 1 (Homo sapiens) (UniProt P07203). The experiment is described as follows: Primary qHTS Assay for Inhibitors of Recombinant Selenoprotein Glutathione Peroxidase 1 (GPX1) (AID 1845191). Note: nearly all actives have a fitted effect of over 65% in size. A digest of the protocol: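 Recombinant GPX1 (10 nM final) was preincubated with compound for 30 min at room temperature, then reacted with 1 mM GSH, 0.5 mM CHP, 0.5 mM NADPH and 100 nM glutathione reductase; NADPH fluorescence (340/450 nm) was read at 0 and 15 min.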

For experiment [7], the target named is Phospholipid hydroperoxide glutathione peroxidase GPX4 (Homo sapiens) (UniProt P36969). Kind of experiment: Primary qHTS Assay for Inhibitors of Recombinant Selenoprotein Glutathione Peroxidase 4 (GPX4) (AID 1845192). Note: % is set by controls: 0 for no effect and ±100 for the full control effect; nearly all actives have a fitted effect of over 65% in size. An outline of the steps: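 GR-coupled readout: 100 nM GR, 1 mM GSH, 0.5 mM NADPH; NADPH fluorescence (ex 340/em 450 nm) read at t=0 and after 15 min RT. GPX4 200 nM, preincubated 30 min with compound; substrate 0.5 mM CHP.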

Experiment [8] is described as follows: Cellular Toxicity (caspase-3) Hek293 (AID 664).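 Note: cells exposed to compound for 16 h at 37 °C before readout.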 An outline of the steps:
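HEK293 cells were exposed to compounds in complete medium for 16 hr at 37 °C, then caspase-3/7 activity was read by Caspase-Glo 3/7 luminescence after 20 min at room temperature. Data normalized to DMSO and 100 uM tamoxifen; AC50 from Hill fits.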

Experiment [9] is described as follows: MultiTox-Fluor Cytotoxicity Assay - LYMP1-001 - Live Cells (AID 947).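 Note: 0% = DMSO only and full inhibition = tetraoctylammonium bromide control.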
Experiment [10] can be described thus: Cell Viability - LYMP2-011 (AID 969).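 Note: 0% = DMSO only and full inhibition = 92 µM tetraoctylammonium bromide; nearly all actives have a fitted effect of over 60% in size.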 An outline of the steps:
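Human lymphoblastoid cells (2500/well) were plated in complete medium, preincubated 5 hr at 37 C, then exposed to compounds for 24 hr at 37 C. Intracellular ATP was read by CellTiter-Glo luminescence, and AC50 came from Hill-equation concentration-response fits.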

Experiment [11] in a line: Cell Viability - LYMP2-026 (AID 989). Note: % is set by controls: 0 for no effect and ±100 for the full control effect; nearly all actives have a fitted effect of over 50% in size. An outline of the steps:
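Human lymphoblastoid cells (2500/well) in complete medium were preincubated 5 hr at 37 C, then exposed to compounds for 24 hr at 37 C. Cellular ATP was read by CellTiter-Glo luminescence; AC50 from Hill-equation fits of concentration-response data.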

A short description of experiment [12]: Cell Viability - LYMP1-002 - Assay at 24 hr (AID 993). Note: % is set by controls: 0 for no effect and ±100 for the full control effect. An outline of the steps:
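Human lymphoblastoid LYMP1-002 cells, 2500/well in complete medium, were treated with compounds for 24 h at 37 C; intracellular ATP was read by CellTiter-Glo luminescence. AC50 values came from Hill-equation fits of qHTS concentration-response data.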

A short description of experiment [13]: Cell Viability - LYMP1-002 - Assay at 40 hr (AID 994).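 Note: 0% = DMSO only and full inhibition = 92 µM tetraoctylammonium bromide; nearly all actives have a fitted effect of over 60% in size.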 An outline of the steps: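 Human lymphoblastoid cells, 2500/well in complete medium, were preincubated 5 hr at 37 C, then exposed to compounds for 40 hr at 37 C. Intracellular ATP was read by CellTiter-Glo luminescence after 30 min at room temperature; AC50 from Hill-equation fits.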
In experiment [14] the target is Cytochrome P450 2C19 (Homo sapiens) (UniProt P33261). Kind of experiment: qHTS for inhibitors of CYP2C19 against the NCATS DSHEA and TCM libraries (AID 1919974).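 Note: luminescence from luciferin released by CYP2C19 oxidation of a pro-luciferin substrate; % is set by controls: 0 for no effect and ±100 for the full control effect.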 An outline of the steps: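 Luminescent P450-Glo readout. Enzyme plus pro-luciferin substrate in manufacturer buffer (typically 100 mM KPO4); 15 min RT preincubation; 1x NADPH regenerating system, 30-45 min RT in the dark; detection reagent 30 min.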

Experiment [15] concerns the target Nuclear receptor subfamily 1 group I member 2 (Homo sapiens) (UniProt O75469). The experiment is described as follows: Dual reporter qHTS for agonist of Pregnane X Receptor (hPXR) against the NCATS DSHEA and TCM libraries: Luminescence readout (AID 1920059). Note: 0% is about no effect. An outline of the steps:
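hPXR-LucHepG2 cells in phenol red-free DMEM with 5% charcoal-stripped FBS, 2000 cells/well, attached 5 h, then exposed 24 h at 37C to compounds; rifampicin as positive agonist control (2.8 nM–92 uM). Luciferase luminescence read.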

The target of experiment [16] is Rap guanine nucleotide exchange factor 3 (Homo sapiens) (UniProt O95398). The experiment is described as follows: Counterscreen qHTS for antagonist of cAMP-regulated guanine nucleotide exchange factor 3 (EPAC1) (AID 1645888).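 Note: fluorescence loss as bound BODIPY-GDP is released from Rap1B; % of control where 0% means no effect.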 An outline of the steps:
(§1)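 Measured: fluorescence of BODIPY-GDP bound to Rap1B, which falls as exchange proceeds. Conditions include 50 uM competing GDP, 5 and 30 min reads, and a later cAMP challenge for antagonist detection.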

Experiment [17] has the same target. Kind of experiment: Counterscreen qHTS for agonist of cAMP-regulated guanine nucleotide exchange factor 3 (EPAC1) (AID 1645889). For activation: % of control where 0% means no effect. Note: nearly all actives have a fitted effect of over 40% in size. Note: potency is the fitted concentration of half-maximal effect. An outline of the steps: as §1
Experiment [18] concerns the target Nuclear receptor subfamily 1 group I member 3 (Homo sapiens) (UniProt Q14994). The experiment is described as follows: Primary qHTS for antagonist of constitutive androstane receptor (CAR) against the NCATS DSHEA and TCM libraries (AID 1794836). An outline of the steps:
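HepG2 cells stably carrying hCAR and a CYP2B6 luciferase reporter (2,500 cells/well) attached for 5 h, then received compounds with 48 uM CITCO for 24 h at 37C. ONE-Glo luminescence read antagonism; CellTiter-Fluor (405/540 nm) gave viability.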

The nature of experiment [19]: KB-8-5-11 P-gp reporter qHTS against the NCATS DSHEA and TCM libraries (AID 1919977). Note: 0% is about no effect. A digest of the protocol: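 P-gp-overexpressing KB-8-5-11 cells (500/well) were plated in colchicine-free DMEM with 10% FBS, attached ~4 h, then exposed to substance titrations for ~72 h at 37C. Viability was read by CellTiter-Glo luminescence.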
Experiment [20] is described as follows: qHTS profiling for inhibitors of Plasmodium falciparum proliferation (AID 504749).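 Note: 0% = DMSO vehicle and full inhibition = artemisinin control; nearly all actives have a fitted effect of over 60% in size.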 The settings on record: P. falciparum in erythrocytes, SYBR Green DNA, 72 h, at 28.7 µM (top of the series). A digest of the protocol:
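P. falciparum-infected erythrocytes (0.3% parasitemia, 2.5% hematocrit final) were exposed to compounds for 72 h at 37 C in 5% CO2, then lysed with SYBR Green buffer overnight at room temperature; parasite DNA fluorescence was normalized to artemisinin and DMSO controls.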

Molecules are shown by their SMILES. Results filed as inconclusive are left out. Calls of active or inactive are those of the source. Unless noted, calls come from the whole dose curve; as a rule, active = well fitted curve in the direction sought with a large enough effect; inconclusive = small, poorly fitted or top-dose-only effect, or another doubt; inactive = no such curve, though single readings can be large; an effect the other way counts as inactive or inconclusive.

Rap guanine nucleotide exchange factor 3 (Homo sapiens), sequence (O95398 whole entry, looked up): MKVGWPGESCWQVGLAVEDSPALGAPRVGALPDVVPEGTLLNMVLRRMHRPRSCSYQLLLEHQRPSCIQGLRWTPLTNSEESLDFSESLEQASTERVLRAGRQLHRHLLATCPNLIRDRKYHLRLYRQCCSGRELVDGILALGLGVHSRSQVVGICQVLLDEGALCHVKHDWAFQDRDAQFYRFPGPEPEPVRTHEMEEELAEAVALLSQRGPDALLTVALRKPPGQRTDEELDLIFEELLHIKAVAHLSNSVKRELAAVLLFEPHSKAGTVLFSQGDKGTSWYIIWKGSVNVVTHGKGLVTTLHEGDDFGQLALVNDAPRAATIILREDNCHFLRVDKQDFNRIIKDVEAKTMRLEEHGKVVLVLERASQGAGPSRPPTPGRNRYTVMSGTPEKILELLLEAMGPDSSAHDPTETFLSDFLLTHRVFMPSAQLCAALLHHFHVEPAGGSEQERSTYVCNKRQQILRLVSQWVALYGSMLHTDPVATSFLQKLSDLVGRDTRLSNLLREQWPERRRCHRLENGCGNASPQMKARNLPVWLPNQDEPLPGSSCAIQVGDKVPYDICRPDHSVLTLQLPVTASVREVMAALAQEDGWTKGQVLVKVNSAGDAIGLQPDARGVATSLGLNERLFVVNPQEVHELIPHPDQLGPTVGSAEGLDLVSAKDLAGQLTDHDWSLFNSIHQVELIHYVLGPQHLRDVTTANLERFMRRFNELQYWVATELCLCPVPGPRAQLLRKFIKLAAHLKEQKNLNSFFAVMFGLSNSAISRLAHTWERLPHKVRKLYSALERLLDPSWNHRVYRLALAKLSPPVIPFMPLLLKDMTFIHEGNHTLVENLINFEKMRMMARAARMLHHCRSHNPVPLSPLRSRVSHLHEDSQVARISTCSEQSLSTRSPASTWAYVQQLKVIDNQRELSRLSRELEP
Nuclear receptor subfamily 1 group I member 3 (Homo sapiens), sequence (Q14994 whole entry, looked up): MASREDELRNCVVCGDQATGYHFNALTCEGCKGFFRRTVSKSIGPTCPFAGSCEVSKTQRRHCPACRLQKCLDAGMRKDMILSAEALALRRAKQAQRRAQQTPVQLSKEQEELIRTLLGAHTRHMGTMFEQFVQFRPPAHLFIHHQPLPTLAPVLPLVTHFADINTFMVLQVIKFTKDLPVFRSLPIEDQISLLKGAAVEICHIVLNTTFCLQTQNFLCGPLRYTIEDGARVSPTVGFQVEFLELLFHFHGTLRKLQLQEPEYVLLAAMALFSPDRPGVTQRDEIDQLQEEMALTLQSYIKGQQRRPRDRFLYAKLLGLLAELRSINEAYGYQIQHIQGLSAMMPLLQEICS
Glutathione peroxidase 1 (Homo sapiens), sequence (P07203 whole entry, looked up): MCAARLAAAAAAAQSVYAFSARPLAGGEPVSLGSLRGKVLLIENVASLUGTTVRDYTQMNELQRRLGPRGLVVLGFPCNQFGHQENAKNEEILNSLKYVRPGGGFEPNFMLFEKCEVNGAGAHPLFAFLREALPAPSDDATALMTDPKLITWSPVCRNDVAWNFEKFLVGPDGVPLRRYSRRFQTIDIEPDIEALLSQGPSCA
Cytochrome P450 2C19 (Homo sapiens), sequence (P33261 whole entry, looked up): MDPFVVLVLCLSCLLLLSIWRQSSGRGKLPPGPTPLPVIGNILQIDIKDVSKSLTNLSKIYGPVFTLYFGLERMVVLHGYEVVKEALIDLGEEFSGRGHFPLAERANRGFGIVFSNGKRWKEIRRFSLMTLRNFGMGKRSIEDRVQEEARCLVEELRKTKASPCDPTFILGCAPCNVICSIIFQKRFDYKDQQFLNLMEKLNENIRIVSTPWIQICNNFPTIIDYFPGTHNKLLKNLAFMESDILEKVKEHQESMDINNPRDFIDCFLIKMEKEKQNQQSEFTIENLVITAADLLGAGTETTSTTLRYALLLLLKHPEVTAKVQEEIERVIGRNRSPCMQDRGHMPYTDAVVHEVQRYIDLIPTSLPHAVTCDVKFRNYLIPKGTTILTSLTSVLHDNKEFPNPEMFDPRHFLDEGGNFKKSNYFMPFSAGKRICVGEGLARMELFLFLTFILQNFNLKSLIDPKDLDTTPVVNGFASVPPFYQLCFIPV
Dual specificity protein kinase CLK4 (Homo sapiens), sequence (Q9HAZ1 whole entry, looked up): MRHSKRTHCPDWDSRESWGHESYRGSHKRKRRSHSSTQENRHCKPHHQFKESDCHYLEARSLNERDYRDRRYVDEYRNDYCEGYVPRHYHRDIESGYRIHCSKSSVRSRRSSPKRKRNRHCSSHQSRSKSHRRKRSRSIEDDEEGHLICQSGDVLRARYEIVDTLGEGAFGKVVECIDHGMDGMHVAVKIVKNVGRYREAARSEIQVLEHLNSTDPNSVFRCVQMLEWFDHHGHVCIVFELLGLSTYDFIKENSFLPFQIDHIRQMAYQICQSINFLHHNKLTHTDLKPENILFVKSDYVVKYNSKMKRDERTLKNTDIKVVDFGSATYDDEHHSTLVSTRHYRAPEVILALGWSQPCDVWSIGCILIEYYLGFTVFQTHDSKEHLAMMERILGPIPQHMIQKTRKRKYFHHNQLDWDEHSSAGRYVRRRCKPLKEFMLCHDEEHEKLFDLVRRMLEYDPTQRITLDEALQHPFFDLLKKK
Nuclear receptor subfamily 1 group I member 2 (Homo sapiens), sequence (O75469 whole entry, looked up): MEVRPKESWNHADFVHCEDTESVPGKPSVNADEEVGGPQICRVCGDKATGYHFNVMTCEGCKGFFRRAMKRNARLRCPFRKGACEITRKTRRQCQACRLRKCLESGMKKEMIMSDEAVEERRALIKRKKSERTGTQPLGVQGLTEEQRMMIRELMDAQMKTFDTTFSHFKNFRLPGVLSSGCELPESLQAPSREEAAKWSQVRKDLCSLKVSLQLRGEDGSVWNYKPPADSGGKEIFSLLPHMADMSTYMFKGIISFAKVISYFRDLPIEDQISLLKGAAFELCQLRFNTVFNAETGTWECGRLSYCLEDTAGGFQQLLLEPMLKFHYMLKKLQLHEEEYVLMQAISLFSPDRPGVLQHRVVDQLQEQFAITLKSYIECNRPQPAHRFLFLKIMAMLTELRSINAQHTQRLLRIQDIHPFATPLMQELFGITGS
Phospholipid hydroperoxide glutathione peroxidase GPX4 (Homo sapiens), sequence (P36969 whole entry, looked up): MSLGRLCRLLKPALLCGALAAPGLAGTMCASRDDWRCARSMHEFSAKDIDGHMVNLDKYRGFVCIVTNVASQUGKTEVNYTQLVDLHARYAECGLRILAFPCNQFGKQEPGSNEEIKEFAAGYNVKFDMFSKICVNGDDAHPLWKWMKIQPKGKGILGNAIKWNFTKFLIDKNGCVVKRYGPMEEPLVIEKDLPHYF

Consider `c1cc(N2CCCC3(CCNCC3)C2)ccn1`, for which, in experiment [1], the Potency was 14.1 µM (active).

In the case of `CN1CCN(c2ncc3ncc(=O)n(C)c3n2)CC1`, in experiment [2], the call was inactive.

Take `CCc1c(C(=O)OC)ncc2[nH]c3cc(OC)c(OC)cc3c12`: the result in experiment [3] was inactive.

As for `O=C(O)C1=CCCN(CCOC(c2ccc(C(F)(F)F)cc2)c2ccc(C(F)(F)F)cc2)C1`, the Potency result in experiment [4], in experiment [6] and in [7] was “inactive” each time. Moreover, in experiment [5], the activity change, negative = inhibition was -6.97%.

Turning to `C=CCc1ccc2c(c1)OCO2`, in [8], the outcome was inactive. Moreover, the Potency result in [9], in experiment [10], in experiment [11], in experiment [12], in experiment [13] and in experiment [14] was “inactive” each time. In experiment [15], the Potency result was “inactive”.

Consider `O=C(OC1CCN(CCCl)CC1)C(c1ccccc1)c1ccccc1`, for which, in experiment [16], the activity change, negative = inhibition is -43.6% [at 30.8 µM] (inactive). Further, in [17], the activation was -1.7% [at 30.8 µM] (inactive).

Consider `COc1ccc2c(c1O)-c1c(OC)c(OC)cc3c1[C@H](C2)N(C)CC3`, for which the Potency result in experiment [18] and in [19] was “inactive” throughout.

On to `C[C@]12CC[C@H](O)CC1=CCC1C2CC[C@]2(C)C(=O)CC[C@@H]12` (stereo partly drawn), for which the activity, negative = inhibition in experiment [20] (parasite line A) was 7.06% (inactive); in [20] (parasite line B), 19% (inactive).

Regarding `COc1cc2c(cc1O)CC1c3c(cc(O)c(OC)c3-2)CCN1C` (stereo not drawn), the Potency result in experiment [18] and in [19] was “inactive” each time.

For `c1ccc(N=Nc2ccccc2)cc1`, the Potency entry in experiment [11], in experiment [12] and in experiment [13] was “inactive” in each case.

As to `CC1=NCCc2c1[nH]c1cc(O)ccc21`, the activity change, negative = inhibition in [16] is 251% [at 30.8 µM] (inactive). The Potency in experiment [17] was 12.6 µM (active).
